High-throughput results as filed in PubChem BioAssay.
KB-3-1 tox: kills parental KB-3-1 adenocarcinoma cells. KB-3-1 viability, CellTiter-Glo ATP luminescence, 72 h. 400,000 tested, 1.4% active. Potency, µM (doses to about 46.1 µM), usual class: cytotoxic. AID 1347075; note: nearly all actives have a fitted effect of over 60% in size
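Cytotoxicity in the drug-sensitive parental line KB-3-1 was scored as loss of CellTiter-Glo luminescence following 72 h incubation with compound. Values come from curve fitting of normalized concentration-response data.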
HT1080 IDH1KD tx: HT-1080 IDH1 knockdown cell toxicity (counter line); HT-1080 IDH1 knockdown viability, ATP luminescence, 48 h; Potency, µM (series often up to 46.1 µM), hits mostly cytotoxic; 360,000 tested, 2% active; AID 686971
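Luminescent ATP read-out (CellTiter-Glo, 10 min at room temperature) after 48 h compound exposure at 37 °C gave viability of IDH1-knockdown HT-1080 cells. Activity was normalised to DMSO and cell-free wells, then fitted as concentration-response curves.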
IL-1B inflam inh: blocks inflammasome-driven IL-1 beta release | activity change, % at 57.5 µM | 360,000 tested, 4.7% active | THP-1 LPS/ATP IL-1B secretion, AlphaLISA, 16 h; active compounds read low; in the data active = activity change below about -50%; inconclusive = mostly about -30% to -49%
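Secreted IL-1B measured by AlphaLISA bead assay after 16 h compound exposure of THP-1 cells; compounds (final up to 57.5 uM) added 1 h before LPS (250 ng/mL) and ATP (1.25 mM) stimulation; lower signal means less secretion.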
KB-V1 MDR tox: kills drug-selected multidrug resistant KB-V1 cells; KB-V1 MDR cells viability, CellTiter-Glo, 72 h; Potency, µM (top dose mostly 46.1 µM), actives largely listed as cytotoxic; 400,000 tested, 3.4% active; AID 1347076; note: nearly all actives have a fitted effect of over 60% in size
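Luminescent ATP read-out (CellTiter-Glo, 10 min) measures survival of drug-selected KB-V1 MDR cells after 72 h, 37 degrees C compound exposure. Medium: phenol-red-free DMEM, 10% FBS. Values from fitted concentration-response curves.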
HT1080NT lethal: kills 2HG-producing HT-1080-NT fibrosarcoma cells | HT-1080-NT fibrosarcoma viability, CellTiter-Glo ATP luminescence, 48 h | Potency, µM (series often up to 46.1 µM), usual class: cytotoxic | 360,000 tested, 1.6% active | AID 686970;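 note: NT is the 2HG producing partner of a matched IDH1 knockdown line; nearly all actives have a fitted effect of over 55% in size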
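Read-out is CellTiter-Glo luminescence after 10 minutes at room temperature, following 48 hours' compound treatment of HT-1080-NT cells (750 cells/well, RPMI, 5% FBS, 37 degrees C).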
Of the large screens only hits and unclear results are named; the others gave an inactive call. Most compounds without a hit are left out; they make up all but 8.8% or so of the library. Unless noted, calls come from the whole dose curve; as a rule, active = well fitted curve in the direction sought with a large enough effect; inconclusive = small, poorly fitted or top-dose-only effect, or another doubt; inactive = no such curve, though single readings can be large; an effect the other way counts as inactive or inconclusive.

Cc1cccc(C)c1Cn1c(C)c(C(=O)NCc2ccc(C#N)cc2)sc1=O	KB-3-1 tox inconclusive, HT1080 IDH1KD tx inconclusive, KB-V1 MDR tox 18µM, HT1080NT lethal inconclusive
COc1cc(SC)ccc1C(=O)Nc1ccc(S(=O)(=O)N2CCCC2)cc1	none
Cc1ccc(C)c(NS(=O)(=O)c2ccc(OCC(=O)N3CCCC3)cc2)c1	KB-V1 MDR tox 21µM
Nc1ccc(-c2nc3ccc([N+](=O)[O-])cc3[nH]2)cc1	IL-1B inflam inh -80.0
CCN1CCCC1CNC(=O)c1cc2cc(F)ccc2[nH]1 (stereo not drawn)	none
Cc1ccc(-c2ccc(/C=C/C(=O)c3ccccc3)o2)cc1	IL-1B inflam inh -79, KB-V1 MDR tox inconclusive
COc1ccc(CNC(=O)c2cn(Cc3ccccc3OC)c(=O)s2)cc1	KB-V1 MDR tox 7.3µM
COc1ccc(C(CNC(=O)c2cccc(S(=O)(=O)NCc3ccccc3)c2)N2CCOCC2)cc1 (stereo not drawn)	KB-V1 MDR tox 18µM
COCC(=O)O[C@]1(CCN(C)CCCc2nc3ccccc3[nH]2)CCc2cc(F)ccc2[C@@H]1C(C)C	KB-3-1 tox inconclusive, HT1080 IDH1KD tx inconclusive, KB-V1 MDR tox 14.6µM, HT1080NT lethal inconclusive
O=C(COC(=O)CNC(=O)c1ccc(Br)o1)Nc1ccccc1OC(F)F	none
CCOc1c(Br)cc(CNc2ccc3c(c2)OCCO3)cc1OC	KB-3-1 tox 2.1µM, HT1080 IDH1KD tx 1.2µM, KB-V1 MDR tox 4.1µM, HT1080NT lethal 2.9µM
COc1ccc(C(=O)c2ccc(Cl)cc2)cc1	HT1080NT lethal inconclusive
Nc1nnc(CC(=O)N/N=C/c2ccc(-c3ccc(F)cc3)o2)s1	IL-1B inflam inh -51
CC(=O)N1C(C)(C)CC(=NOS(=O)(=O)c2ccccc2)CC1(C)C	none
Cc1ccc(NC(=O)C(C)c2cccc(C(=O)c3ccccc3)c2)cc1O (stereo not drawn)	KB-3-1 tox inconclusive, IL-1B inflam inh inconclusive, KB-V1 MDR tox 6.51µM
C=CC[C@@H](CC(=O)N(CCO)Cc1ccccc1)C(=O)N[C@H](COC(=O)[C@H](CC=C)CC(=O)OC(C)(C)C)Cc1c[nH]c2ccccc12	HT1080 IDH1KD tx inconclusive, IL-1B inflam inh -59
CCOC(=O)C1(Cc2ccccc2)CCN(Cc2ccc3c(c2)OCCO3)CC1	none
CC1(C(=O)Nc2ccc3c(c2)OCO3)CCN1Cc1ccccc1OC(F)F (stereo not drawn)	IL-1B inflam inh -66.5
CCC(OC(C)=O)c1cc2c(cc1[N+](=O)[O-])OCCO2 (stereo not drawn)	KB-V1 MDR tox inconclusive
CCCn1c(CC)nc([N+](=O)[O-])c1S(=O)(=O)c1ccccc1	KB-3-1 tox inconclusive, HT1080 IDH1KD tx inconclusive, IL-1B inflam inh -104, HT1080NT lethal inconclusive
Cc1ccc(O)c(-c2cc(-c3ccccc3C)[nH]n2)c1	KB-3-1 tox inconclusive, IL-1B inflam inh -95.3, KB-V1 MDR tox inconclusive
CCOC(=O)CSc1nnc([C@H](C)NC(=O)OC(C)(C)C)o1	none
